Measured values as given in PubChem BioAssay AID1159580 (chemical genetic matrix, 2015).
Values joined by “and” are separate entries in the source; they are usually repeats but may differ in a detail not shown here. Equal values may be shown once. Among all 5,500 compounds or so, about 2,000 (36%) were called active. Roughly 18% stayed inconclusive and do not appear here. No stated cut-off is given here; in the data, active means normalized growth mostly below about 0.91 (no sharp cut-off); inconclusive means no clear call, values can overlap the other calls; inactive means mostly above about 0.92. This is one part of the list.

Assay: chemical genetic growth profiling, strain panel (AID 1159580);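 further: tested at 20 µM; growth read once vehicle control cultures reached saturation at 30 °C; 1 = growth at the plate median or of vehicle wells; lower values mean less growth of the strain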
Conditions: S. cerevisiae deletion strains, growth OD

Measured: normalized growth

CCN(CC)CCOC(=O)C(c1ccccc1)c1ccccc1
inactive: locus YAL013W, strain DEP1, active compounds read low 0.982 | locus YAL021C, strain ccr4, active compounds read low 0.964 | locus YAL026C, strain drs2, active compounds read low 0.975 | locus YAL030W, strain snc1, active compounds read low 0.948 | locus YBL061C, strain skt5, active compounds read low 0.965 | locus YBR009C, strain hhf1, active compounds read low 0.99 | locus YBR021W, strain FUR4, active compounds read low 0.989 | locus YBR023C, strain chs3, active compounds read low 0.957 | locus YBR171W, strain sec66, active compounds read low 0.971 | locus YBR229C, strain ROT2, active compounds read low 1 | locus YBR231C, strain swc5, active compounds read low 0.967 | locus YBR279W, strain paf1, active compounds read low 0.971 | locus YCL011C, strain gbp2, active compounds read low 0.948 | locus YCL016C, strain dcc1, active compounds read low 0.987 | locus YCL029C, strain bik1, active compounds read low 0.979 | locus YCL069W, strain vba3, active compounds read low 0.976 | locus YCR088W, strain abp1, active compounds read low 0.968 | locus YDL005C, strain med2, active compounds read low 0.958 | locus YDL035C, strain GPR1, active compounds read low 0.988 | locus YDL040C, strain nat1, active compounds read low 0.972 | locus YDL074C, strain BRE1, active compounds read low 1.01 | locus YDL101C, strain DUN1, active compounds read low 0.995 | locus YDL134C, strain PPH21, active compounds read low 0.997 | locus YDL185W, strain tfp1, active compounds read low 0.96 | locus YDL192W, strain arf1, active compounds read low 0.989 | locus YDR001C, strain nth1, active compounds read low 0.964 | locus YDR069C, strain doa4, active compounds read low 0.936 | locus YDR101C, strain arx1, active compounds read low 1.01 | locus YDR137W, strain rgp1, active compounds read low 0.994 | locus YDR159W, strain sac3, active compounds read low 0.947 | locus YDR162C, strain NBP2, active compounds read low 0.961 | locus YDR195W, strain ref2 0.889 | locus YDR297W, strain sur2, active compounds read low 0.974 | locus YDR318W, strain mcm21, active compounds read low 0.986 | locus YDR334W, strain swr1, active compounds read low 0.943 | locus YDR335W, strain msn5, active compounds read low 0.976 | locus YDR388W, active compounds read low 1 | locus YDR392W, strain spt3, active compounds read low 1.01 | locus YDR502C, strain sam2, active compounds read low 1 | locus YEL003W, strain gim4, active compounds read low 0.972 | locus YEL037C, strain rad23, active compounds read low 0.973 | locus YEL061C, strain CIN8 (second series), active compounds read low 0.957 | locus YEL061C, strain CIN8, active compounds read low 0.987 | locus YER015W, strain faa2, active compounds read low 0.984 | locus YER016W, strain bim1, active compounds read low 0.976 | locus YER110C, active compounds read low 0.968 | locus YER111C, strain swi4, active compounds read low 0.957 | locus YER155C, strain BEM2 (second series), active compounds read low 0.951 | locus YER155C, strain BEM2, active compounds read low 1.01 | locus YER167W, strain BCK2, active compounds read low 0.993 | locus YFR010W, strain ubp6, active compounds read low 0.959 | locus YGL078C, strain dbp3, active compounds read low 0.987 | locus YGL086W, strain mad1, active compounds read low 0.995 | locus YGL167C, strain pmr1, active compounds read low 0.962 | locus YGL173C, strain kem1, active compounds read low 0.98 | locus YGL227W, strain vid30, active compounds read low 0.961 | locus YGL240W, strain doc1, active compounds read low 0.963 | locus YGL248W, strain PDE1, active compounds read low 1.01 | locus YGL253W, strain hxk2, active compounds read low 0.97 | locus YGR135W, strain pre9, active compounds read low 0.955 | locus YGR229C, strain SMI1, active compounds read low 0.979 | locus YGR252W, strain gcn5, active compounds read low 0.994 | locus YHR013C, strain ard1, active compounds read low 0.964 | locus YHR027C, strain rpn1, active compounds read low 0.971 | locus YHR030C, strain SLT2, active compounds read low 0.981 and 0.995 | locus YHR079C, strain IRE1 (second series), active compounds read low 0.99 | locus YHR079C, strain IRE1, active compounds read low 0.986 | locus YHR094C, strain hxt1, active compounds read low 0.993 | locus YHR129C, strain ARP1, active compounds read low 0.99 | locus YHR142W, strain chs7, active compounds read low 0.967 | locus YHR200W, strain rpn10, active compounds read low 0.975 | locus YIL066C, strain RNR3, active compounds read low 1 | locus YIL073C, strain SPO22, active compounds read low 0.935 | locus YIL125W, strain kgd1, active compounds read low 1 | locus YIR030C, strain dcg1, active compounds read low 0.987 | locus YJL092W, strain hpr5, active compounds read low 0.964 | locus YJL095W, strain BCK1 (second series), active compounds read low 0.973 | locus YJL095W, strain BCK1, active compounds read low 1.02 and 0.981 | locus YJL115W, strain asf1, active compounds read low 0.949 | locus YJL129C, strain trk1, active compounds read low 0.972 | locus YJL134W, strain LCB3, active compounds read low 0.989 | locus YJL154C, strain vps35, active compounds read low 0.959 | locus YJL164C, strain tpk1, active compounds read low 0.993 | locus YJL166W, strain qcr8, active compounds read low 0.958 | locus YJL168C, strain set2, active compounds read low 1 | locus YJL187C, strain SWE1 (second series), active compounds read low 1.01 | locus YJR043C, strain POL32, active compounds read low 0.998 | locus YJR066W, strain TOR1, active compounds read low 0.963 | locus YKL009W, strain mrt4, active compounds read low 0.959
